# This is a sample that favours compounds with a hit; in the whole collection about 3.3% have one here.
# Tau filament bind: binders of human tau filaments; P10636; recombinant tau filaments, thioflavin S fluorescence, 15 h; filaments grown with octadecylsulfate alongside compound; Potency, µM (series often up to 57.1 µM), inactives show at the highest dose activity change, negative = inhibition; actives 2% (n = 71,000);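 note: potency is the fitted concentration of half-maximal effect; % is set by controls: 0 for no effect and ±100 for the full control effect; actives lower thioflavin S fluorescence by blocking filaments or displacing dye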
# Target sequence (P10636 whole entry, looked up): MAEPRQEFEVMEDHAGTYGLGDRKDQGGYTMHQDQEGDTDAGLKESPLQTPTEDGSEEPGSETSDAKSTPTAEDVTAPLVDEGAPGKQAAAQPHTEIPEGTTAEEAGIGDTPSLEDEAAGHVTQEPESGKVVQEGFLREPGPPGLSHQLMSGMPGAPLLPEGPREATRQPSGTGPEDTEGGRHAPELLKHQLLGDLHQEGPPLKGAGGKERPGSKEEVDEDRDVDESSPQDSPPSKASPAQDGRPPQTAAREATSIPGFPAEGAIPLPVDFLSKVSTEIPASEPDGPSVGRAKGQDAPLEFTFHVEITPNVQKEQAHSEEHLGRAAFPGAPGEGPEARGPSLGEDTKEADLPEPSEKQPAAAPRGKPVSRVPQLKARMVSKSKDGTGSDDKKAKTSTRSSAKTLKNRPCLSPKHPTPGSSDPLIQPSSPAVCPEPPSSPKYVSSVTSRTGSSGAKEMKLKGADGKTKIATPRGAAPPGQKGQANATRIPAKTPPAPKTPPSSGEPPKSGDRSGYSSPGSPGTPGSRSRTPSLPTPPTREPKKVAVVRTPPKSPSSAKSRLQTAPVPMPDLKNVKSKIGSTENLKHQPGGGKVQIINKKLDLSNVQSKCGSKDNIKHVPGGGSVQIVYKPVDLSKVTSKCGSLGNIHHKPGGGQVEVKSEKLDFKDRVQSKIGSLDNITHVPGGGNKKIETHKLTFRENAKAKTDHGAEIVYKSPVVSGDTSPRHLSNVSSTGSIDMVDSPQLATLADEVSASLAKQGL
#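 His-tagged recombinant human tau (exons 2, 3 and 10 included), 1 uM, was induced to fibrillize by 30 uM sodium octadecylsulfate with compound present. After 15 h at 37 C, thioflavine S fluorescence (ex 450, em 510 nm) was read.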
# 15-hLO inh: 15-hLO (ALOX15) enzyme inhibition; actives 1.4% (n = 74,000); P16050; Potency, µM (titrated, usually from 57.1 µM), for inactives: at the highest dose activity change, negative = inhibition, usual class: inhibitors; purified 15hLO-1, xylenol orange hydroperoxide absorbance; AID 887; note: potency is the fitted concentration of half-maximal effect; % is set by controls: 0 for no effect and ±100 for the full control effect; nearly all actives have a fitted effect of over 55% in size
#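 Readout: Fe(III)-xylenol orange absorbance, 573-to-405 nm ratio as reaction progress. Enzyme 40 nM purified human 15hLO-1, substrate 50 uM arachidonic acid, 6 min RT after 15 min compound preincubation; Hepes pH 7.5 buffer with Triton X-100.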
# TsaE inh: inhibitors of E. coli YjeE (TsaE); P0AF67; purified YjeE enzyme, qHTS inhibition assay; Potency, µM; actives 0.05% (n = 71,000); AID 605
#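 Purified YjeE (10 uM) with BODIPY Texas Red-labeled ADP probe (2 uM); compounds pin-transferred, 15 min at room temperature. Binding inhibition read as decreased fluorescence polarization; ADP titration as control.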
# Hsp90 Hop PPI: changes Hsp90-Hop TPR2A binding signal, up or down. AlphaScreen TPR2A-His6 binding biotin-Hsp90 C-terminal peptide. Potency, µM (doses to about 57 µM), without a hit: at the top dose activity change, negative = inhibition. actives 0.44% (n = 71,000); active = well fitted curve in either direction with a large enough effect; inconclusive = small, poorly fitted or top-dose-only effect, or another doubt; note: potency is the fitted concentration of half-maximal effect; % is set by controls: 0 for no effect and ±100 for the full control effect
# Pol III holo inh: blocks replication by bacterial DNA polymerase III holoenzyme | AID 603 | Potency, µM (top dose mostly 57.1 µM), without a hit: at the top dose activity change, negative = inhibition | reconstituted DNA polymerase III holoenzyme replication, biochemical | actives 0.25% (n = 71,000); note: potency is the fitted concentration of half-maximal effect; % is set by controls: 0 for no effect and ±100 for the full control effect
#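 Reconstituted *E. coli* holoenzyme (0.35 nM Pol III, 1 nM beta, 154 nM SSB, 2 nM primase) was preincubated with compound for 15 min at RT. Synthesis on 1.4 nM ssM13Gori ran 35 min, then was stopped with PicoGreen/EDTA and read as dsDNA fluorescence.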
# An asterisk follows results filed as active; i = inactive; u = inconclusive; x = not tested or not shown; ! = not confirmed by another sample; [ ] = dose if it differs, or a comment. Unless noted, calls come from the whole dose curve; as a rule, active = well fitted curve in the direction sought with a large enough effect; inconclusive = small, poorly fitted or top-dose-only effect, or another doubt; inactive = no such curve, though single readings can be large; an effect the other way counts as inactive or inconclusive.
SMILES,Tau filament bind,15-hLO inh,TsaE inh,Hsp90 Hop PPI,Pol III holo inh
Cc1c(Cc2ccccc2)sc(N)c1C(N)=O,15.8µM*,u,i,-10.8%,3.5%
CCCCNC(=O)CC1Nc2ccccc2NC1=O (stereo not drawn),-15.4%,-12.1%,i,3.0%,-2.8%
Cc1ccc2cc3cc(C(=O)NCc4ccco4)oc3nc2c1,37.0%,-2.2%,i,-0.2%,-3.0%
COc1ccc(O)cc1,2.3%,0.5%,i,-0.6%,4.6%
COc1ccc2nc3c(cc2c1)Cc1ccccc1-3,u,x,i,u,-13.1%
CCCCCCCC[N+](CCCCCCCC)(CCCCCCCC)CCCCCCCC,400.1%,20µM*,u,-2.3%,-27.5%
C=CC(C1=CC(=O)C(OC)=CC1=O)c1ccc(O)cc1 (stereo not drawn),x,25.1µM*,x,x,x
Cc1noc(C)c1-c1nc(N(C)C)c2ccccc2n1,-4.7%,15.8µM*,i,-1.7%,-6.1%
C=CCn1c(-c2cccs2)nc2nc3ccccc3nc21,20µM*,9.0%,i,13.1%,-12.9%
Oc1ccc(/C=C/c2cc(O)cc(O)c2)cc1,2.5%,-17.8%[25.6 µM],i,-2.3%,-8.5%
CC(O)COC(C)(C)C (stereo not drawn),-3.8%,4.3%,i,-1.0%,-2.6%
CCOC(=O)c1nc2ccccc2s1,1.3%,2.0%,i,1.6%,0.6%
O=C(c1cc(-c2ccco2)nn1-c1cccc(Cl)c1)N1CCCCC1,u,7.94µM*,i,-15.9%,-7.2%
O=C(OCC(=O)N1CCN(C(=O)c2ccco2)CC1)c1cc(-c2ccccc2)nc2ccccc12,-26.3%,-14.8%,i,-5.6%,-3.2%
COC(=O)c1cc(-c2ccc3c(c2)OCO3)nc2ccccc12,38.0%,-13.2%,i,25.1µM*,-3.3%
CCN1C(=O)[C@H]2[C@H]3[C@H](O)[C@H](O)C/C(=N/O[C@@H](C)c4cn([C@H](CO)Cc5ccccc5)nn4)[C@@H]3CC[C@@H]2C1=O,x,-0.2%[11.4 µM],x,x,x
CCOc1ccc(/C=C/C(=O)c2cccs2)cc1,x,-3.3%[25.6 µM],x,x,x
O=C(CN1CCCC1)N1c2ccccc2Sc2ccccc21,20µM*,u,i,-7.1%,-1.1%
COc1ccccc1-c1nc(NC2CC2)c2ccccc2n1,15.8µM*,-17.2%,i,-5.4%,-11.3%
Cc1cnc(CNc2nc(-c3ccc(C(=O)N(C)C)cc3)nc3ccccc23)cn1,-11.9%,-3.9%,i,-0.1%,-6.8%
Cc1cc(C(=O)CSc2nnc(-c3cccs3)o2)c(C)n1-c1ccccc1,12.4%,20µM*,i,-3.3%,-4.8%
O=C1c2cccnc2-c2ncccc21,-5.8%,4.2%,i,-25.8%,3.9%
CCCOc1ccc(C2c3c(oc4cc(C)c(C)cc4c3=O)C(=O)N2CCCN(C)C)cc1 (stereo not drawn),u,-7.0%,i,-2.9%,-0.7%
O=C(c1cc2nc(-c3ccco3)cc(C(F)(F)F)n2n1)N1CCN(c2ccc(F)cc2)CC1,12.6µM*,u,i,-16.4%,-4.7%
O=C(CSc1nnc(-c2ccc(Cl)cc2)o1)N1CCN(c2ccccc2)CC1,12.6µM*,-16.5%,i,-3.7%,-4.0%
SMILES,Tau filament bind,15-hLO inh,TsaE inh,Hsp90 Hop PPI,Pol III holo inh
COc1ccc2[nH]cc(CCNc3ncncc3-c3ccccc3C)c2c1,-10.5%,-3.8%,u,-23.3%,4.2%
O=C1C[C@@H](O)[C@@H](O)[C@@H]2[C@H]3C(=O)N(c4ccc(F)cc4F)C(=O)[C@@H]3CC[C@@H]12,x,3.8%[11.4 µM],x,x,x
Cc1ccc(NCCNc2ccc(C)cc2)cc1,3.1%,15.8%,i,-2.5%,-1.8%
CC(C)c1ccc(NC(=O)C2CC(=O)N=C(N)S2)cc1 (stereo not drawn),-10.5%,25.1µM*,i,-4.7%,-1.5%
Nc1nc2ncc(=O)[nH]c2c(=O)[nH]1,x,5.3%,x,x,x
CCc1cc(C(=O)Cc2ccc(F)cc2)c(O)cc1O,-13.3%,u,i,-2.1%,-5.6%
CCCCCCCCCCCC1=C(O)C(=O)C=C(O)C1=O,3.16µM*,5.01µM*,i,u,6.31µM*!
COc1ccc2c(=O)c3c(=O)n(Cc4ccco4)c(-c4ccccc4)nc3oc2c1,2.51µM*,-1.6%,i,-6.5%,-10.9%
O=c1c2ccccc2c2ccccc2c(=O)n1Cc1ccco1,-5.2%,-9.7%,i,-1.2%,-3.9%
COc1ccc(CNc2ncncc2-c2ccc(N(C)C)cc2)c(OC)c1,u,20µM*,i,-27.5%,7.5%
CCc1ccc(C2CC(=O)N3CN(c4ccccc4)CSC3=C2C#N)cc1 (stereo not drawn),u,2.51µM*,i,u,-11.0%
CC1(C)OCC(CSC2=C(SCC3COC(C)(C)O3)C(=O)c3ncccc3C2=O)O1 (stereo not drawn),15.8µM*,u,u,15.8µM*,-7.9%
Nc1nnc(SCc2ccc(F)cc2Cl)s1,20µM*,u,i,-18.0%,-6.0%
Cc1ccc(N(Cc2ccccc2)Cc2ccccc2)cc1,1.4%[11.4 µM],1.1%[11.4 µM],i,6.6%[11 µM],-5.6%[11.4 µM]
COc1ccc2[nH]cc(CCNc3cc(-c4ccccc4Cl)ncn3)c2c1,-10.0%,u,i,-28.0%,-8.1%
COc1ccc2c(c1)N(C[C@@H](C)CN(C)C)c1ccccc1S2,10µM*,-3.1%[25.6 µM],i,-6.8%[26 µM],-2.8%[25.6 µM]
C[C@@H](CN1c2ccccc2Sc2ccccc21)N(C)C,12.6µM*!,15.8µM*!,i,0.5%[26 µM],-2.9%[25.6 µM]
CCOC(=O)C1=C(C)N=c2s/c(=C\c3cccn3C)c(=O)n2C1c1cccc(OC)c1OC (stereo not drawn),29.3%,-10.0%,i,-10.0%,0.4%
O=C(Nc1ccc(N2CCN(C(=O)c3ccc(Cl)cc3)CC2)cc1)c1cccnc1,10µM*,-2.4%,i,-12.8%,-5.6%
Cc1cc(OC2CCCCC2)nc(-c2ccccc2O)n1,18.2%[11.4 µM],-5.5%[11.4 µM],i,3.16µM*,-3.4%[11.4 µM]
CCC(CC)c1nnc(NC(=O)c2c(-c3ccccc3)noc2C)s1,-10.5%,-16.4%,i,0.9%,-1.4%
COC(=O)C1=C(C)NC(C)=C(C(=O)OCCN(C)Cc2ccccc2)[C@H]1c1cccc([N+](=O)[O-])c1,10µM*,-1.4%[25.6 µM],i,-10.5%[26 µM],4.5%[25.6 µM]
Cc1onc(-c2ccccc2)c1C(=O)Nc1nnc(COc2ccc(Cl)cc2)s1,3.3%,7.94µM*,i,-0.5%,0.0%
CC(C)CO/N=C1/C[C@@H](O)[C@@H](O)[C@@H]2[C@@H]3C(=O)N(C(C)(C)C)C(=O)[C@H]3CC[C@H]12,x,-4.0%[11.4 µM],x,x,x
O=C1c2ccccc2-c2cc([N+](=O)[O-])c([N+](=O)[O-])cc21,3.98µM*,12.1%[11.4 µM],i,-25.8%[11 µM],-1.2%[11.4 µM]
CCOC(=O)OCC1OC(c2ccccc2)C=CC1Oc1ccc(F)cc1C (stereo not drawn),x,-9.5%[11.4 µM],x,x,x
C=Cc1ccc(C=C)cc1,13.3%,-15.8%,i,-5.0%,12.4%
COc1ccccc1CNc1nc(-c2ccc(N(C)C)cc2)nc2ccccc12,i,20µM*,i,-14.3%,-1.0%

# Bioassay records: PubChem BioAssay, National Center for Advancing Translational Sciences (NCATS)
